Source: PubChem BioAssay
Active and inactive are the calls of the source.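 The calls were made as follows, unless noted: active = compounds lowering colon cancer cell viability after pretreatment blocking the GSK3B kinase; inactive = the rest.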

Columns and labels:
[1] = stimulators of nuclear beta-catenin in C2C12, primary screen, imaging, WNT3A-conditioned medium, mouse C2C12, NPC library (AID 1117326; in the data active = nuclear beta-catenin stimulation mostly above about 4.2%, no sharp cut-off; inactive = mostly below about 10%; also: reference of the scale not given here); settings: stronger effect = higher value
[2] = stimulators of insulin release from INS-1E, primary screen, cell-based, 5 mM glucose, NPC library (AID 1117329;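 active = compound raises insulin release from rat beta cells at 5 mM glucose, no numeric limit stated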; also: reference of the scale not given here); settings: rat INS-1E insulin secretion, at 10 µM, stronger effect = higher value
[3] = growth inhibition of GSK3B-pretreated HCT116 cells – cell-based, CellTiter-Glo, 0.2 to 20 µM (AID 1117336); settings: HCT116 viability after GSK3B inhibitor, at 20 µM, stronger effect = higher value
[4] = inhibition of endothelial tube formation, primary screen, imaging, VEGF stimulated, CD31 staining, tube area, NPC library (AID 1117340;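 active = compound that reduces growth-factor-driven endothelial tube area in a mixed cell culture, no cutoff stated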); settings: VEGF-stimulated ADSC/ECFC co-culture, at 10 µM, stronger effect = higher value
[5] = glucagon-like peptide 1 release enhancers, primary assay, NCI-H716 cell line, NPC library (AID 1117341;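 active = compound raises GLP1 secretion from the human gut endocrine cells, with no numeric limit stated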; also: reference of the scale not given here); settings: NCI-H716 cells, at 10 µM, stronger effect = higher value
[6] = HCT116 colon cancer cell growth inhibition, primary screen, CellTiter-Glo luminescence, NPC library (AID 1117342;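 active = compounds that lower survival of HCT116 colon cancer cells in the luminescence readout, no numeric limit stated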); settings: at 20 µM (top of the series)
[7] = CellTiter-Glo luminescent readout of SW480 viability loss, NPC library primary (AID 1117343;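 active = compounds that lower viability of the colon cancer cells in the luminescence readout, with no numeric limit stated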); settings: CellTiter-Glo luminescence; at 20 µM (top of the series)
[8] = decreased DLD-1 cellular survival, CellTiter-Glo luminescent readout, NPC compound collection, primary HTS (AID 1117346;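 active = compounds that lower survival of DLD-1 colon cancer cells in the luminescence readout, no cutoff given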); settings: DLD-1 viability, CellTiter-Glo luminescence; at 20 µM (top of the series)

Row | SMILES | nuclear beta-catenin stimulation ([1]; at 10 µM) | nuclear beta-catenin stimulation ([1]; stimulation, at 2 µM) [%] | insulin secretion stimulation [2] | viability decrease [3] | tube area decrease [4] | GLP1 secretion stimulation [5] | inhibition of viability [6] | viability decrease (inhibition) [7] | viability decrease (inhibition) [8]
1 | CC12C=CC(=O)C=C1CCC1C2C(O)CC2(C)C1CCC2(O)C(=O)COP(=O)(O)O (centres undefined) | 1.1% (inactive) | 0.6 | 1.5% (inactive) | -38.5% (inactive) | -3.4% (inactive) | -2% (inactive) | 1.57% (inactive) | -2.1% (inactive) | -14.4% (inactive)
2 | CCCCOC(=O)CC(CC(=O)OCCCC)(OC(C)=O)C(=O)OCCCC | -0.3% (inactive) | 0.1 | 6.2% (inactive) | 30.4% (inactive) | 2.1% (inactive) | 0.1% (inactive) | 25.9% (inactive) | 62.1% (active) | 26.9% (inactive)
3 | CC(=O)O[C@@H]1CC2C3CCc4cc(OC(=O)c5ccccc5)ccc4C3CCC2(C)[C@H]1OC(C)=O (some centres undefined) | 0.7% (inactive) | 1.1 | 0.5% (inactive) | -39.7% (inactive) | 27.8% (inactive) | 2.1% (inactive) | 0.9% (inactive) | 47% (inactive) | -13.5% (inactive)
4 | CCCCNc1ccc(C(=O)OCCN(CC)CC)cc1 | 4% (inactive) | 1.7 | 7.25% (inactive) | 50.2% (active) | 19.5% (inactive) | 3.7% (inactive) | 81.8% (active) | 60.6% (active) | 88.7% (active)
5 | COc1cc2c(cc1OC)C(=O)CC2 | 0.3% (inactive) | 2 | 0.2% (inactive) | -1.6% (inactive) | 3.8% (inactive) | 3.1% (inactive) | -8.1% (inactive) | 4.2% (inactive) | 14.9% (inactive)
6 | Cc1cc(O)cc2c1O[C@](C)(CCC[C@H](C)CCC[C@H](C)CCCC(C)C)CC2 | -1.3% (inactive) | -2 | 3.8% (inactive) | 12.5% (inactive) | 6.7% (inactive) | 0% (inactive) | 14.3% (inactive) | -12.8% (inactive) | -10.9% (inactive)
7 | N#C[C@H]1C[C@H]2C[C@@H]2N1C(=O)[C@@H](N)C12CC3CC(CC(O)(C3)C1)C2 | 0.4% (inactive) | 1.1 | -2% (inactive) | -4.75% (inactive) | 2.7% (inactive) | 1.4% (inactive) | -5.3% (inactive) | 9.8% (inactive) | 6.25% (inactive)
8 | C/C(=C1\CCOC(=O)S1)N(C=O)Cc1cnc(C)nc1N | -0.3% (inactive) | 0.1 | 4.7% (inactive) | -6.1% (inactive) | -16.6% (inactive) | 8.1% (inactive) | 19.8% (inactive) | 3.7% (inactive) | 1.5% (inactive)
9 | O=C(OCC(COC(=O)c1cccnc1)(COC(=O)c1cccnc1)COC(=O)c1cccnc1)c1cccnc1 | -0.6% (inactive) | -0.3 | 1.6% (inactive) | -13.3% (inactive) | -11.4% (inactive) | 0.8% (inactive) | 17.4% (inactive) | -4.3% (inactive) | -2.7% (inactive)
10 | COc1cc([C@@H]2c3cc4c(cc3[C@@H](O[C@@H]3O[C@@H]5CO[C@@H](C)O[C@@H]5[C@H](O)[C@@H]3O)[C@H]3COC(=O)[C@H]23)OCO4)cc(OC)c1O | 44.6% (active) | 18.8 | 1.2% (inactive) | 21.9% (inactive) | 104% (active) | 0.6% (inactive) | 53.9% (active) | 73.1% (active) | 49.6% (inactive)
11 | O=C1CC(c2ccc(Cl)cc2)CC(=O)N1 | -1.1% (inactive) | -2.3 | 1.8% (inactive) | 2.1% (inactive) | -4.2% (active) | 3.8% (inactive) | 20.4% (inactive) | -4.9% (inactive) | 6.7% (inactive)
12 | OCC(O)CS (centres undefined) | -0.5% (inactive) | 0.8 | 0.7% (inactive) | -84.2% (inactive) | 27.8% (inactive) | 0.4% (inactive) | 6.77% (inactive) | -24% (inactive) | -8.2% (inactive)
13 | C[C@@H](O)[C@H]1C(=O)N2C(C(=O)O)=C([C@H]3CCCO3)S[C@H]12 | 0.5% (inactive) | 0.5 | -1.8% (inactive) | 13.8% (inactive) | -11.6% (inactive) | 1.1% (inactive) | 3.4% (inactive) | 34.6% (inactive) | 11.2% (inactive)
14 | C[C@H]1O[C@@H](O[C@H]2CC[C@@]3(C)[C@H](CC[C@@H]4[C@@H]3C[C@@H](O)[C@]3(C)[C@@H](C5=CC(=O)OC5)CC[C@]43O)C2)C[C@H](O)[C@@H]1O[C@H]1C[C@H](O)[C@H](O[C@H]2C[C@H](O)[C@H](O[C@@H]3O[C@H](CO)[C@@H](O)[C@H](O)[C@H]3O)[C@@H](C)O2)[C@@H](C)O1 | -1% (inactive) | -0.7 | -0.5% (inactive) | 65% (active) | 108% (active) | 8% (inactive) | 54.5% (active) | 69.4% (active) | 79.5% (active)
15 | CC(C)NC(=O)c1ccc(C=O)cc1 | 0% (inactive) | -0.8 | -0.75% (inactive) | 18.8% (inactive) | -7.2% (inactive) | 2.1% (inactive) | -5.1% (inactive) | -15.1% (inactive) | -5.8% (inactive)
16 | CCN(CC)CCOc1ccc(C(O)(Cc2ccc(Cl)cc2)c2ccc(C)cc2)cc1 (centres undefined) | 8.8% (inactive) | 1.9 | 0.1% (inactive) | 101% (active) | 107% (active) | 31.5% (active) | 102% (active) | 122% (active) | 101% (active)

Row | SMILES | nuclear beta-catenin stimulation ([1]; at 10 µM) | nuclear beta-catenin stimulation ([1]; stimulation, at 2 µM) [%] | insulin secretion stimulation [2] | viability decrease [3] | tube area decrease [4] | GLP1 secretion stimulation [5] | inhibition of viability [6] | viability decrease (inhibition) [7] | viability decrease (inhibition) [8]
17 | CN(C)CCN(Cc1ccsc1)c1ccccn1 | -1.6% (inactive) | 1.7 | 1.3% (inactive) | 4.6% (inactive) | -14.7% (inactive) | -2.8% (inactive) | 5.1% (inactive) | -0.5% (inactive) | -3.9% (inactive)
18 | COc1ccc(/C(C)=C/C(=O)O)c(OC)c1 | 1.2% (inactive) | 0.1 | -0.4% (inactive) | 10.1% (inactive) | -9.3% (inactive) | 1.3% (inactive) | -0.3% (inactive) | -19.9% (inactive) | -10.1% (inactive)
19 | OC(C#CCN1CCCC1)(c1ccccc1)c1ccccc1 | 1.6% (inactive) | 0.1 | 4.7% (inactive) | 20.5% (inactive) | 11.1% (inactive) | 5.5% (inactive) | 21.4% (inactive) | 9.7% (inactive) | -4.2% (inactive)
20 | CS(=O)(=O)c1ccc(-c2cn3ccccc3n2)cc1 | -2% (inactive) | -0.4 | 0.9% (inactive) | 18.1% (inactive) | -6.3% (inactive) | -2.6% (inactive) | 14.5% (inactive) | 22.6% (inactive) | 13.5% (inactive)
21 | CCCSS/C(CCO)=C(\C)N(C=O)Cc1cnc(C)nc1N | -1.4% (inactive) | -0.7 | 10.2% (inactive) | 33.3% (inactive) | 55.3% (active) | -4.8% (inactive) | 19.1% (inactive) | 45.4% (inactive) | 65.6% (active)
22 | Cn1c(=O)c2[nH]c(Br)nc2n(C)c1=O | 0.6% (inactive) | 2 | 0.9% (inactive) | 2.55% (inactive) | 10.2% (inactive) | 1.1% (inactive) | -3.7% (inactive) | -17.4% (inactive) | -0.15% (inactive)
23 | CCCCCCCCCCCCCCCC(=O)OC(C)C | 0.6% (inactive) | 1.3 | 2.3% (inactive) | -9.5% (inactive) | -17.7% (inactive) | -1.2% (inactive) | 3.07% (inactive) | -0.2% (inactive) | -1.5% (inactive)
24 | CN(C)c1ccc(C(=C2C=CC(=[N+](C)C)C=C2)c2ccccc2)cc1 | 4.5% (active) | 63.1 | 0.2% (inactive) | 100% (active) | 109% (active) | 0.7% (inactive) | 99.7% (active) | 102% (active) | 102% (active)
25 | O=S(=O)(O)c1ccc2c(N=Nc3ccc(S(=O)(=O)O)c4ccccc34)c(O)c(S(=O)(=O)O)cc2c1 | 0.7% (inactive) | 0.1 | 2.6% (inactive) | 0% (inactive) | 11.5% (inactive) | -3.9% (inactive) | 2.8% (inactive) | 19.3% (inactive) | 6.8% (inactive)
26 | COC(=O)c1cc(S(N)(=O)=O)ccc1OC | 0.9% (inactive) | 1.4 | -0.15% (inactive) | -6.1% (inactive) | 1.6% (inactive) | 0.1% (inactive) | -5.9% (inactive) | -8.9% (inactive) | -2.9% (inactive)
27 | Cc1ccc(S(=O)(=O)NC(=O)NC2CCCCCCC2)cc1 | -0.3% (inactive) | 0.1 | 18.5% (inactive) | 11.2% (inactive) | 14.5% (inactive) | 3.1% (inactive) | -9.1% (inactive) | 36.4% (inactive) | 12.9% (inactive)
28 | CCN(CC)CCNC(=O)COc1ccc(Cl)cc1 | -2.4% (inactive) | -0.4 | 0.9% (inactive) | -9.5% (inactive) | -3.5% (inactive) | -4.5% (inactive) | 22.7% (inactive) | 34.2% (inactive) | 0.6% (inactive)
29 | CCC(=O)O | -0.6% (inactive) | 1.3 | 3.2% (inactive) | -1.2% (inactive) | -25.7% (inactive) | -3% (inactive) | 3.7% (inactive) | -0.5% (inactive) | 3.7% (inactive)
30 | C=Cc1c(C)c2cc3nc(cc4[nH]c(cc5nc(cc1[nH]2)C(C)=C5CCC(=O)O)c(CCC(=O)OC)c4C)[C@@]1(C)C3=CC=C(C(=O)OC)[C@@H]1C(=O)OC | 16.7% (inactive) | 0.4 | 1.5% (inactive) | 97.7% (active) | -206% (inactive) | -1.9% (inactive) | 92.4% (active) | 98.2% (active) | 99.9% (active)
31 | COc1cc(OC)nc(O[C@H](C(=O)O)C(OC)(c2ccccc2)c2ccccc2)n1 | 2.7% (inactive) | -0.4 | 1% (inactive) | 1.1% (inactive) | -16.9% (inactive) | 3.3% (inactive) | 1.2% (inactive) | 6.1% (inactive) | 2.4% (inactive)
